L major viab: reduces viability of Leishmania major promastigotes; actives 9% (n = 200,000); inhibition, % at 10 µM; resazurin fluorescence viability; in the data active = inhibition above about 50%;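 note: promastigotes grown with compound for 44 hours at 28 °C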
CHOP inhibitor: blocks CHOP induction under ER stress | CHO-K1 CHOP-promoter luciferase, tunicamycin-induced, 15-18 h | inhibition, % at 10 µM | actives 3.8% (n = 220,000);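 active = compounds that reduced the stress-induced luciferase reporter signal by more than about 70% of percent inhibition, limit read from the data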;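 note: 0% = tunicamycin plus vehicle and 100% = wells without tunicamycin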
RAM network inh: yeast RAM network inhibition. S. cerevisiae dse1pr::URA3 reporter, 5-FOA growth OD615, 2 d; analog-sensitive cbk1-as2 kinase mutant strain. inhibition, % at 50 µM. actives 1.8% (n = 190,000);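 active = inhibition above a set limit, 3 SD over mean compound inhibition, cut at about 8.4% in these data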;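 note: 0% = DMSO-only wells with no growth and 100% = 10 µM 1-NA-PP1 full growth; inhibition rescues growth on 5-FOA so higher OD means more RAM inhibition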
WT yeast gro inh: growth inhibition of WT yeast, mitochondrial fusion screen; mitochondrial fusion phenotypic screen, WT strain; actives 2.1% (n = 190,000); inhibition, % at 10 µM; in the data active = inhibition above about 58%; tested in S. cerevisiae
* marks the source's active call; other numbers are inactive results; x = no result shown. An excerpt weighted towards active compounds, which were near 13% of everything screened.

SMILES	L major viab	CHOP inhibitor	RAM network inh	WT yeast gro inh
Cc1[nH]nc2c1C1(CCN(C(=O)OCc3ccccc3)CC1)C(C#N)=C(N)O2	-1	73*	1	14
CC(C)c1c(Cl)c(O)c(-c2ccccc2)c(=O)n1-c1ccc(F)cc1	-6	5	0	-1
CCOc1c(Br)cc(/C=N\NC(=O)c2ccccc2)cc1OC	46	-8	3	-2
Cc1nn(C(=O)c2ccco2)c(C)c1Sc1ccc(Br)cc1	-5	21	8.8*	1
Cc1ccccc1OCC(O)CN1CCCCC1 (stereo unspecified)	13	-23	1	-12
COc1cc(NC(=O)c2ccc(OC)c([N+](=O)[O-])c2)ccc1NC(=O)c1cccs1	84*	-25	5	4
CCOCCCn1c(=S)[nH]c2cc(C(=O)NCCCN(CC)CC)ccc2c1=O	-11	2	1	5
CC(C)(C)c1ccc(CSc2nnc(-c3ccccn3)n2Cc2ccco2)cc1	35	94*	4	64*
O=C(O)c1ccc(NC(=S)NC2CCCCC2)cc1	10	7	1	-12
O=C1CC(N(CCc2ccccc2)C(=S)Nc2ccccc2)C(=O)N1c1ccc(Br)cc1 (stereo unspecified)	37	28	4	70*
CC(=O)Nc1ccc(NC(=O)COC(=O)c2ccccn2)cc1	-4	-6	2	-3
O=C(CSc1nccn1-c1ncc(C(F)(F)F)cc1Cl)c1ccc(Cl)cc1	2	-18	1	-2
C=CCNC(=O)NC(=O)COC(=O)c1nc2nccc(C)n2n1	-2	4	1	-9
O=C(O)CNC(=S)N(Cc1cccs1)C1CCCCC1	-4	-6	0	-6
Cc1ccc(NC(=O)c2sc3nc(CCl)[nH]c(=O)c3c2C)c(C)c1	89*	-117	1	-12
CN(C)S(=O)(=O)c1cc(NC(=O)COC(=O)Cc2cccc3ccccc23)ccc1Cl	-3	9	8.7*	9
COc1ccc2c(c1)C1CC(C)(NC(=O)C1C(=O)c1ccccc1)O2 (stereo unspecified)	2	34	1	-5
O=C(NC12CC3CC(CC(C3)C1)C2)c1ccc(COc2ccc(Cl)cc2[N+](=O)[O-])o1	17	35	4	6
CCOC(=O)N1CCC(NCCNC(=O)c2ccccc2)CC1	77*	-1	3	-7
O=C(/C=C/c1ccc([N+](=O)[O-])cc1)NCc1ccccn1	12	-13	3	-12
CCOc1ccc(-c2nc(-c3ccncc3)no2)cc1OCC	89*	67	1	-4
CCOc1ccc(N(CC(=O)Nc2ccc(C)c(C)c2)S(=O)(=O)c2c(C)noc2C)cc1	25	76*	4	9
COc1cc(SC#N)ccc1N=Cc1c(C)[nH]n(-c2cccc3ccccc23)c1=O	18	21	3	7
CCOC(=O)Cn1c(=O)cc(C)c2ccccc21	-2	2	1	4
COc1cccc(C(C)N(C)Cc2nc(-c3ccoc3)oc2C)c1 (stereo unspecified)	16	-1	3	17
SMILES	L major viab	CHOP inhibitor	RAM network inh	WT yeast gro inh
CCC(C)n1c(SCc2ccccc2)nc2ccsc2c1=O (stereo unspecified)	16	45	1	65*
O=C(COc1ccc(/C=N/NC(=O)c2ccccc2O)cc1)Nc1ccc([N+](=O)[O-])cc1	-10	90*	4	-2
Cn1cnc([N+](=O)[O-])c1Sc1nc2ccccc2[nH]1	x	-19	x	x
COCCNCCCOc1ccc(Cl)cc1Br	65*	50	1	20
COc1ccc(-c2nnc3ccc(SCC(=O)Nc4nc5ccccc5s4)nn23)cc1OC	1	31	3	9
Cc1cc(C)c(C)c(S(=O)(=O)Nc2ccccc2C(=O)NCCCN2CCOCC2)c1C	97*	12	-2	11
CCOc1ccc(C(=O)OC2CCN(C)CC2)cc1	100*	-13	-1	-17
CC(C)CC(NC(=O)CNC(=O)C1O[C@@H]2OC(C)(C)O[C@@H]2[C@H]2OC(C)(C)O[C@@H]12)C(=O)O (stereo partly specified)	1	19	0	6
COc1ccc(C(C(=O)NC(C)(C)C)N(Cc2ccco2)C(=O)CCC(=O)Nc2cc(C)on2)cc1 (stereo unspecified)	87*	25	0	5
CC1CC(=O)NN1C(=O)c1ccccc1 (stereo unspecified)	x	8	x	x
CC1(C)N=C(SCC(=O)Nc2ccc(Cl)cc2)C(c2ccc(Cl)cc2)=N1	31	72*	0	49
Cc1nnc(Cl)c2nn(-c3ccccc3F)c(C)c12	-3	8	0	-5
O=C(CCN1CCCCC1)Nc1ccccc1	-3	-2	1	-2
O=C(c1ccc(Cl)c(Cl)c1)N1CCC(=O)N(C(COCc2cccc(Cl)c2)Cc2ccccc2)CC1 (stereo unspecified)	6	56	10*	36
O=C(Nc1cc(Sc2ccccn2)cc([N+](=O)[O-])c1)c1cccc(F)c1	95*	37	9.4*	36
OCCCc1nc2n(n1)C(c1cccs1)C=C(c1ccc(Br)cc1)N2 (stereo unspecified)	2	49	2	61*
O=C(c1ccco1)N1CCN(C(c2ccc(F)cc2)c2nnnn2Cc2cccs2)CC1 (stereo unspecified)	37	27	2	-4
COc1ccc(S(=O)(=O)c2cnc3ccc(OC)cc3c2N2CCC3(CC2)OCCO3)cc1	5	-1	0	4
CCCS(=O)(=O)N1CCC(C(=O)NCCN(C)Cc2ccccc2)CC1	61*	-12	2	8
O=C(NCc1cccnc1)/C(=C\c1ccc(-c2cccc(Cl)c2)o1)S(=O)(=O)c1ccccc1	100*	43	0	0
O=C(c1ccc(F)cc1)N1CCN2C(=O)c3ccccc3C12c1ccc(Cl)cc1 (stereo unspecified)	46	-53	1	28
COc1ccc2nc(Sc3c([N+](=O)[O-])nc(C)n3Cc3ccccc3)[nH]c2c1	87*	-61	1	9
Cc1cccc(C)c1OCC(O)CN1CCN(c2ccccc2)CC1 (stereo unspecified)	15	35	2	7
CCN(CC)S(=O)(=O)c1cnccc1N1CCN(c2cccc(Cl)c2)CC1	100*	-33	0	58*
CCn1c(SCC(=O)c2cc(C)n(C)c2C)nnc1-c1ccccc1	7	30	2	7
SMILES	L major viab	CHOP inhibitor	RAM network inh	WT yeast gro inh
CC(=O)OCCNc1cc(SCc2ccco2)c2nonc2c1[N+](=O)[O-]	33	27	9.5*	7
COc1cc(CNC(=O)c2ccc(Cn3nc(C)c(Cl)c3C)o2)cc(OC)c1	53*	40	1	0
CC(C)NC(=O)[C@@H]1C[C@@]1(C)[C@@H](NC(=O)OCc1ccccc1)c1ccccc1	-1	11	2	10
C=CCn1c(C)cc(C(=O)CSc2nnc(-c3cccc(S(=O)(=O)N(CC)CC)c3)o2)c1C	39	47	11*	3
Cc1cc(CC(C)C)n(-c2nc3ccccc3c(=O)n2OCc2ccccc2)n1	16	74*	9.8*	65*
Cc1cc(C(=O)Nc2c[nH]c(=O)[nH]c2=O)ccc1[N+](=O)[O-]	-5	3	3	-6
O=C(Cn1c(=O)oc2cc(S(=O)(=O)N3CCCC3)ccc21)NC1CCCc2ccccc21 (stereo unspecified)	100*	46	5	14

Screens from PubChem BioAssay.
